This is an account of results in the supplement of paper PMC8866396.

Structures are written as SMILES. ± gives the standard deviation of the averaged measurements.

One test relates to IL-6-GFP PC-9GR. Nature of the test: cell viability (CCK-8 OD) relative to DMSO control (fraction of control); higher = more viable cells. Conditions: compound concentration: 10 uM; treatment time: 48 h. Summed up: (§1)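 A purchased 510-compound library was screened at a final 10 μM for 48 h against PC-9 and PC-9GR lung cancer cells overexpressing IL-6-GFP via a lentiviral construct, seeded at 3000 cells/well in 96-well plates. GFP imaging was done on a parallel plate set. For viability, CCK-8 absorbance was recorded and each well's optical density was divided by that of the vehicle control well. There were two independent replicates.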

In the next test the test system is IL-6-GFP PC-9. The description is as above. Conditions: compound concentration: 10 uM; treatment time: 48 h. Summed up:
as §1

On to `NC(=O)NO` [Hydroxyurea], for which the cell viability in the test on IL-6-GFP PC-9GR is 1.32 ± 0.077; in the test on IL-6-GFP PC-9, 0.839 ± 0.1.
For `C=C1c2cccc(O)c2C(=O)C2=C(O)C3(O)C(=O)C(C(N)=O)=C(O)C(N(C)C)C3C(O)C12.Cl` (stereo unspecified) [Methacycline HCl], the cell viability in the test with IL-6-GFP PC-9GR came out at 0.894 ± 0.32; in the test with IL-6-GFP PC-9, 1 ± 0.072.
On to `Cc1cnc(NC(=O)C2=C(O)c3ccccc3S(=O)(=O)N2C)s1` [Meloxicam], for which the cell viability was 1.2096 ± 0.0007 with IL-6-GFP PC-9GR and 1.4 ± 0.41 with IL-6-GFP PC-9.
Regarding `O=C(O)COc1nn(Cc2ccccc2)c2ccccc12` [Bendazac], the cell viability came to 1.85 ± 0.092 in the test with IL-6-GFP PC-9GR and 1.14 ± 0.11 with IL-6-GFP PC-9.
Consider `Cc1ccc(C2OC(CO)C(O)C(O)C2O)cc1Cc1ccc(-c2ccc(F)cc2)s1` (stereo unspecified) [Canagliflozin], for which the cell viability in the test on IL-6-GFP PC-9GR was 1.14 ± 0.12; in the test on IL-6-GFP PC-9, 1.16 ± 0.15.
Take `Nc1cccc2c1C(=O)N(C1CCC(=O)NC1=O)C2=O` (stereo unspecified) [Pomalidomide]: the results for the cell viability in the test with IL-6-GFP PC-9GR and in the test on IL-6-GFP PC-9 were 1.5 ± 0.33 and 1.22 ± 0.12, respectively.
In the case of `CCC1=CC2CN(C1)Cc1c([nH]c3ccccc13)C(C(=O)OC)(c1cc3c(cc1OC)N(C)C1C(O)(C(=O)OC)C(OC(C)=O)C4(CC)C=CCN5CCC31C54)C2.O=C(O)C(O)C(O)C(=O)O.O=C(O)C(O)C(O)C(=O)O` (stereo unspecified) [Vinorelbine Tartrate], the cell viability in the test on IL-6-GFP PC-9GR is 0.559 ± 0.13; in the test on IL-6-GFP PC-9 it was 0.566 ± 0.081.
Regarding `Cc1nc(Nc2ccc(F)cc2)nc(N2CCc3ccccc3C2C)c1C.Cl` (stereo unspecified) [Revaprazan Hydrochloride], the figures for the cell viability in the test with IL-6-GFP PC-9GR and with IL-6-GFP PC-9 were 1.63 ± 0.64 and 1.14 ± 0.043, respectively.
On to `Cc1ccc(S(=O)(=O)O)cc1.NC(=O)c1cccc2cn(-c3ccc(C4CCCNC4)cc3)nc12` (stereo unspecified) [Niraparib (MK-4827) tosylate], for which the cell viability in the test on IL-6-GFP PC-9GR was determined as 0.764 ± 0.096; in the test on IL-6-GFP PC-9, 0.916 ± 0.22.
Take `COc1cc2nccc(Oc3ccc(NC(=O)Nc4cc(C)on4)c(Cl)c3)c2cc1OC` [Tivozanib (AV-951)]: the figures for the cell viability in the test on IL-6-GFP PC-9GR and with IL-6-GFP PC-9 were 0.792 ± 0.15 and 0.353 ± 0.036, respectively.
Consider `CS(=O)(=O)c1ccc(C(=O)Nc2ccc(Cl)c(-c3ccccn3)c2)c(Cl)c1` [Vismodegib (GDC-0449)], for which the cell viability in the test with IL-6-GFP PC-9GR was found to be 1.05 ± 0.072; in the test on IL-6-GFP PC-9, 0.311 ± 0.32.
In the case of `Cc1ccc(C2OC(CO)C(O)C(O)C2O)cc1Cc1ccc(-c2ccc(F)cc2)s1.Cc1ccc(C2OC(CO)C(O)C(O)C2O)cc1Cc1ccc(-c2ccc(F)cc2)s1.O` (stereo unspecified) [Canagliflozin hemihydrate], the cell viability with IL-6-GFP PC-9GR stood at 1.12 ± 0.2; with IL-6-GFP PC-9, 0.932 ± 0.22.
`CC(C)(C)c1ccc(C(=O)CCCN2CCC(OC(c3ccccc3)c3ccccc3)CC2)cc1` [Ebastine]: the cell viability with IL-6-GFP PC-9GR worked out at 0.62 ± 0.3; in the test with IL-6-GFP PC-9, 0.628 ± 0.031.
`COc1nc2ccc(Br)cc2cc1C(c1ccccc1)C(O)(CCN(C)C)c1cccc2ccccc12.O=C(O)/C=C/C(=O)O` (stereo unspecified) [Bedaquiline fumarate]: the figures for the cell viability in the test on IL-6-GFP PC-9GR and in the test on IL-6-GFP PC-9 were 1.18 ± 0.17 and 1.15 ± 0.067, respectively.
In the same order, the values of `CNNCc1ccc(C(=O)NC(C)C)cc1.Cl` [Procarbazine HCl] are 1.02 ± 0.16 and 1.17 ± 0.042.
As for `COc1ccc2cc(CCC(C)=O)ccc2c1` [Nabumetone], the values for the cell viability in the test with IL-6-GFP PC-9GR and with IL-6-GFP PC-9 were 1.29 ± 0.24 and 1.11 ± 0.13, respectively.
For `OCC1OC(c2ccc(Cl)c(Cc3ccc(OC4CCOC4)cc3)c2)C(O)C(O)C1O` (stereo unspecified) the same measures were 1.05 ± 0.13 and 0.905 ± 0.058.
For `Cn1c(=O)cc(N2CCCC(N)C2)n(Cc2cc(F)ccc2C#N)c1=O.O=C(O)CCC(=O)O` (stereo unspecified) [Trelagliptin succinate] the same measures were 0.825 ± 0.15 and 1.07 ± 0.15.
As for `Nc1c(CC(=O)[O-])cccc1C(=O)c1ccc(Br)cc1.[Na+]` [Bromfenac Sodium], the cell viability with IL-6-GFP PC-9GR was determined as 0.923 ± 0.095; with IL-6-GFP PC-9, 1 ± 0.14.
With `Nc1n[n+]([O-])c2ccccc2[n+]1[O-]` [Tirapazamine], the results for the cell viability in the test with IL-6-GFP PC-9GR and with IL-6-GFP PC-9 were 1.09 ± 0.25 and 0.676 ± 0.12, respectively.
On to `COc1cc(N2CCC(N3CCN(C)CC3)CC2)ccc1Nc1ncc(Cl)c(Nc2ccccc2P(C)(C)=O)n1`, for which the cell viability was 0.688 ± 0.15 with IL-6-GFP PC-9GR and 0.41 ± 0.083 in the test on IL-6-GFP PC-9.
As to `NCCc1c[nH]cn1` [Histamine], the cell viability with IL-6-GFP PC-9GR was determined as 1.05 ± 0.16; with IL-6-GFP PC-9 it was 1.29 ± 0.22.
As for `O=C(Oc1ccccc1C(=O)O)c1ccccc1O` [Sasapyrine], the cell viability in the test with IL-6-GFP PC-9GR came to 0.988 ± 0.067; with IL-6-GFP PC-9, 1.25 ± 0.019.
Take `Cc1nnc(C(=O)NC(C)(C)c2nc(C(=O)NCc3ccc(F)cc3)c(O)c(=O)n2C)o1` [Raltegravir (MK-0518)]: the cell viability worked out at 1.21 ± 0.063 in the test with IL-6-GFP PC-9GR and 1.39 ± 0.3 in the test with IL-6-GFP PC-9.
Take `NC(=O)c1cccc2cn(-c3ccc(C4CCCNC4)cc3)nc12` (stereo unspecified) [Niraparib (MK-4827)]: the cell viability was 0.841 ± 0.011 with IL-6-GFP PC-9GR and 0.918 ± 0.045 in the test on IL-6-GFP PC-9.
As to `CNC(=O)c1c(C)oc2cc(Oc3ncnc4cc(OC)c(OC)cc34)ccc12` [Fruquintinib], the cell viability in the test on IL-6-GFP PC-9GR is 1.04 ± 0.12; in the test on IL-6-GFP PC-9 it was 1.12 ± 0.08.
As for `COC(c1ccccc1)(c1ccccc1)C(Oc1nc(C)cc(C)n1)C(=O)O` (stereo unspecified) [Ambrisentan], the cell viability amounted to 1.22 ± 0.077 in the test on IL-6-GFP PC-9GR and 1.25 ± 0.37 in the test with IL-6-GFP PC-9.
For `CCCCCCNC(=O)n1cc(F)c(=O)[nH]c1=O` [Carmofur] the same measures were 0.934 ± 0.022 and 0.906 ± 0.14.
